Assay outcomes (PubChem BioAssay)
This excerpt belongs to a sample that is enriched for hits.
Dicer inh – inhibitors of Dicer pre-microRNA processing, primary screen, biochemical, cat-ELCCA, chemiluminescence; Endoribonuclease Dicer (Homo sapiens), Q9UPY3; cat-ELCCA pre-miR-21 Dicer processing; hits give high values; z-score at 25 µM; actives 6% (n = 47,000); AID 1347074, 2019; in the data active means z-score above about 3, passing the limit was not always enough;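 further: higher signal means more uncleaved substrate so more Dicer inhibition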
A number is an active result; - = inactive.

SMILES	Dicer inh
COC(=O)c1scc(C)c1N/N=C/c1cccc(OC)c1	-
O=c1[nH]nc(Cc2ccccc2)c2ccccc12	3.98
CCC(C)Nc1ncnc2c1sc1nc3c(cc12)COC(C)(C)C3 (configuration not stated)	-
O=c1c2c(nc(NCCCO)n1-c1ccccc1)-c1ccccc1CC21CCCCC1	4.3
CCOC(=O)c1c(NS(=O)(=O)c2cccs2)sc2c1CCC2	-
CCSCCOC(=O)C1=C(C)NC2=C(C(=O)CC(c3ccccc3)C2)C1c1ccc(N(C)C)cc1 (configuration not stated)	-
Cc1oc2ccc(NS(=O)(=O)c3ccc(Cl)cc3)cc2c1C(=O)OC(C)C	-
CN(Cc1ccccc1)S(=O)(=O)c1ccc(N2CCOCC2)nc1	-
O=C1CC(/C=C/c2ccccc2)Cc2nc(N3CCN(Cc4ccc5c(c4)OCO5)CC3)ncc21 (configuration not stated)	4.6
CCc1nn2cc(-c3ccc(F)cc3)nc2s1	-
CCc1ccc(-c2c(C#N)c(N)nc3c2CCCC3)s1	-
Cc1c(C#N)c(SCc2cccc(C(F)(F)F)c2)nc2ccccc12	-
CSc1sc(C#N)c(C)c1-c1ccn(S(=O)(=O)c2cc(Cl)ccc2Cl)n1	-
CCOC(=O)c1sc(S(C)=O)c2c1CCCC2=O (configuration not stated)	-
Cc1cc(C2c3c(n(C)c(=O)n(C)c3=O)N=C3c4ccccc4C(=O)C32)cc(C)c1O (configuration not stated)	-
Cc1ccc(C(=O)CC2(O)C(=O)Nc3ccccc32)cc1 (configuration not stated)	-
Fc1ccccc1Nc1ncnc2c1oc1ccccc12	-
CCOC(=O)N1CCN(S(=O)(=O)c2c(C)cc(C)cc2C)CC1	-
COc1ccc(O)c(C2=NN3C(C2)c2ccccc2OC3c2ccncc2)c1 (configuration not stated)	11
c1ccc(-c2cc3ccccn3c2)cc1	-
C=CCNc1nc(C)c(C#N)cc1C(=O)OCC	-
Cc1ccc(S(=O)(=O)Nc2ccc3c(c2)Cc2cc(Br)ccc2-3)cc1	3.35
O=C(C1c2ccccc2Oc2ccccc21)N1CCCC1	4
CCOc1ccc(S(=O)(=O)N(C(=O)C(C)C)c2ccc3oc(=O)sc3c2)cc1	3.14
Clc1ccc(-c2nnnn2Cc2c(Cl)cccc2Cl)cc1	-
SMILES	Dicer inh
Brc1ccc(-n2cccc2)nc1	-
Cc1ccc(NC(=O)/C=C/C(=O)Nc2ccc(C)c(Cl)c2)cc1Cl	-
c1ccc2oc(NC3=NCN(Cc4ccc5c(c4)OCO5)CN3)nc2c1	-
Cc1ccc(S(=O)(=O)Nc2cc(Cl)c(O)cc2C)cc1	4.3
CC(=O)Oc1ccc(N2C(=O)CC(Nc3ccc(N4CCOCC4)cc3)C2=O)cc1 (configuration not stated)	-
Brc1ccc(-c2noc(CSc3nc4ccccc4[nH]3)n2)cc1	-
CCCNC(=O)c1nn2c(C(F)(F)F)cc(-c3cccs3)nc2c1Br	-
Cc1nonc1NC(=O)OC1CCCCC1	3.42
Cc1ccc(S(=O)(=O)N2CCN(S(=O)(=O)c3ccc4ccccc4c3)CC2)cc1	3.41
O=C1c2oc3ccccc3c(=O)c2C(c2cccc(Cl)c2)N1c1ccccn1 (configuration not stated)	-
COc1ccc(C2c3ccsc3CCN2C(=S)Nc2ccc(Cl)cc2Cl)cc1 (configuration not stated)	-
CC(=O)N=C(N=Nc1c(O)[nH]c2ccccc12)NC(C)=O	-
Fc1ccc(CN2CCN(Cc3ccc4ccccc4c3)CC2)cc1	-
N#CC1=C2N=C(N)c3ccccc3N2C2=C(C(=O)CCC2)C1c1cccc(Br)c1 (configuration not stated)	-
c1ccc(-c2nc(Nc3ccc4c(c3)OCCO4)c3ccccc3n2)cc1	5.4
CC1c2ccsc2CCN1S(=O)(=O)c1cc(C(F)(F)F)cc(C(F)(F)F)c1 (configuration not stated)	-
O=C(Nc1ccc(Cl)cc1)ON=C1CC2CCCC(C1)N2Cc1ccccc1	-
O=C(NC(=S)NCc1ccncc1)c1ccccc1	3.4
COC(=O)/C=C1\S/C(=N\c2ccccn2)N(c2ccc(Cl)cc2)C1=O	-
O=C1CCCC2=C1C(c1cccs1)c1c([nH]n(-c3ccccc3)c1=O)N2 (configuration not stated)	-
CC(C)N1C(=O)C(O)(CC(=O)c2ccco2)c2ccccc21 (configuration not stated)	6.92
N#CC(=C1SCCS1)c1ccc(Cl)cc1	4.7
CSc1nc(C)nc(N/C=C(\C#N)S(=O)(=O)c2ccc(C)cc2)n1	-
COc1ccc(S(=O)(=O)N(C(=O)C(C)C)c2ccc3oc(=O)sc3c2)cc1OC	-
O=C(Cn1c2c(c(=O)n3ncnc13)CCC2)N/N=C/c1cccnc1	-
SMILES	Dicer inh
COc1ccc(/C=N/N=C/c2ccc(OC)c(OC)c2)cc1OC	-
Cc1ccc(S(=O)(=O)/C(C#N)=C/Nc2cc(C(F)(F)F)cc(C(F)(F)F)c2)cc1	3.66
CCCN1C(=O)C2(/C(=C(/O)c3ccc(OC)cc3)C(=O)C(=O)N2CCCN(C)C)c2ccccc21 (configuration not stated)	-
N#CC1CN(CCc2ccccc2)CN(CCc2ccccc2)C1	-
N#CC(=C1SCCCCS1)S(=O)(=O)c1ccc(Cl)cc1	-
COc1ccccc1-c1c(C(F)(F)F)oc2cc(OC(C)C(=O)OC(C)C)ccc2c1=O (configuration not stated)	-
Cc1sc2c(c1C)C(=O)/C(=C\Nc1cccnc1)S(=O)(=O)N2C	-
CCOc1ccc(-c2n[nH]c(C)c2-c2ccccc2)c(O)c1	5.06
CC1CCN(C(=O)CCCC(=O)O)CC1	-
Cc1ccc(S(=O)(=O)NCCCN(C)C)cc1	-
COc1c(Cl)cc(Cl)c(OC)c1C(=O)NC(=O)Nc1c(Cl)cc([N+](=O)[O-])cc1Cl	-
COC(=O)C1=C(C)NC2=C(C(=O)c3ccccc32)C1c1cccs1 (configuration not stated)	-
O=C(NCc1ccc2c(c1)CCO2)c1ccccc1	-
CCOC(=O)c1c(C)n(C)c2ccc(OCC(O)CN3CCOCC3)cc12 (configuration not stated)	-
c1ccc(CCN2CN(CCCN3CCOCC3)c3nc4ccccc4n3C2)cc1	-
Cc1c(NC(=O)C2COc3ccccc3O2)c(=O)n(-c2ccccc2)n1C (configuration not stated)	-
CCOC(=O)/C(C#N)=C/c1ccc(-c2ccccc2)cc1	-
CC(C)CN1C(=O)C(=O)/C(=C(\O)c2ccc(Cl)cc2)C1c1cccnc1 (configuration not stated)	-
O=C(C1Sc2nnc(-c3ccccc3)n2NC1c1ccc(Cl)cc1)N1CCOCC1 (configuration not stated)	-
CCOC(=O)CN(C(=O)COc1nc(-c2ccccc2)cc(C)c1C#N)c1cccc(OC)c1	-
c1ccc2c(c1)[nH]c1nc(SCCCN3CCCCC3)nnc12	-
CC1=CC(C)(C)N=C(SCC(=O)C(C)(C)C)N1c1cccc(Cl)c1	-
